Bioassay records: PubChem, National Center for Advancing Translational Sciences (NCATS)
A selection: hits, their analogues and other compounds. The true share with any hit is near 12%.
BAZ2B block: BAZ2B (human) inhibition; Q9UIF8; AlphaScreen BAZ2B-H3K14Ac peptide displacement; Potency, µM (doses to about 114 µM), without a hit: at the highest dose activity change, negative = inhibition, usual class: inhibitors; 360,000 tested, 4.4% active; note: % is set by controls: 0 for no effect and ±100 for the full control effect; nearly all actives have a fitted effect of over 60% in size
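Multi-concentration screen (max 110 uM) measuring displacement of acetylated histone H3 peptide from BAZ2B by AlphaScreen, using 50 nM protein, 50 nM peptide and 10 ug/mL streptavidin donor plus Ni-chelate acceptor beads.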
Sfp PPTase inh: blocks B. subtilis Sfp PPTase activity. Q9F4F7. Biochemical Sfp PPTase activity, qHTS. Potency, µM, without a hit: largest response in the series, negative = inhibition, actives largely listed as inhibitors. 310,000 tested, 3.5% active;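 note: the enzyme is Sfp with the accession as filed and its product quenches rhodamine fluorescence; 0% = enzyme reaction without inhibitor and -100% = no enzyme wells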
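Sfp 15 nM + cpd, 15 min RT; start w/ rhodamine-CoA 5 uM, BHQ-2-YbbR 12.5 uM (final); 50 mM Hepes pH 7.6, 10 mM MgCl2, 0.01% NP-40, 0.01% BSA; read 525/598 nm at 0 and 30 min.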
HP1b binding inh: blocks HP1-beta chromodomain binding to methylated histone tails | Potency, µM (titrated, usually from 114 µM), for inactives: top-dose activity change, negative = inhibition, actives largely listed as inhibitors | AlphaScreen HP1-beta / biotin-H3K9me3 peptide binding | P83916 | AID 540317 | 390,000 tested, 0.56% active; note: nearly all actives have a fitted effect of over 70% in size
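Compound inhibition of the preformed complex between 50 nM HP1-beta and 50 nM biotinylated H3K9me3 peptide was read by AlphaScreen. Buffer was PBS pH 7.4 with 0.01% Tween-20. Incubations ran 30 min at room temperature, with 10 ug/mL donor/acceptor beads.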
L3MBTL1 block: blocks human L3MBTL1; Q9Y468; AlphaScreen L3MBTL1–H3K9me1 peptide binding; Potency, µM (titrated, usually from 57.1 µM), for inactives: top-dose activity, negative = inhibition, usual class: inhibitors; 230,000 tested, 0.66% active; AID 485360; note: % is set by controls: 0 for no effect and ±100 for the full control effect; nearly all actives have a fitted effect of over 60% in size
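L3MBTL1 50 nM + b-AHA-H3(1-15)K9me1 75 nM, 30 min RT; compound added, 30 min RT; streptavidin donor/Ni-chelate acceptor beads 10 ug/mL each final, 30 min RT dark; AlphaScreen read.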
G9a block: inhibitors of human histone lysine methyltransferase G9a; Q96KQ7; G9a H3K9 monomethylation, AlphaScreen, 2 h; Potency, µM (doses to about 102 µM), for the others: at the highest dose activity, negative = inhibition, usual class: inhibitors; 350,000 tested, 8.8% active; note: % is set by controls: 0 for no effect and ±100 for the full control effect; nearly all actives have a fitted effect of over 75% in size
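Signal arises when biotinylated H3K9 peptide, once monomethylated, bridges streptavidin donor and antibody-captured acceptor beads. Enzyme at 20 nM was preincubated 15 min with test compounds; peptide 500 nM and SAM 20 uM then reacted for 2 h.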
JMJD2A Tudor inh: blocks the human JMJD2A Tudor domain. AlphaScreen JMJD2A-Tudor / H3K4me3 peptide binding. 390,000 tested, 4.4% active. O75164. Potency, µM (titrated, usually from 114 µM), for inactives: at the highest dose activity change, negative = inhibition, actives largely listed as inhibitors. AID 504339; note: % is set by controls: 0 for no effect and ±100 for the full control effect; nearly all actives have a fitted effect of over 50% in size
Target sequence (O75164 whole entry, looked up, the tested form may be a part): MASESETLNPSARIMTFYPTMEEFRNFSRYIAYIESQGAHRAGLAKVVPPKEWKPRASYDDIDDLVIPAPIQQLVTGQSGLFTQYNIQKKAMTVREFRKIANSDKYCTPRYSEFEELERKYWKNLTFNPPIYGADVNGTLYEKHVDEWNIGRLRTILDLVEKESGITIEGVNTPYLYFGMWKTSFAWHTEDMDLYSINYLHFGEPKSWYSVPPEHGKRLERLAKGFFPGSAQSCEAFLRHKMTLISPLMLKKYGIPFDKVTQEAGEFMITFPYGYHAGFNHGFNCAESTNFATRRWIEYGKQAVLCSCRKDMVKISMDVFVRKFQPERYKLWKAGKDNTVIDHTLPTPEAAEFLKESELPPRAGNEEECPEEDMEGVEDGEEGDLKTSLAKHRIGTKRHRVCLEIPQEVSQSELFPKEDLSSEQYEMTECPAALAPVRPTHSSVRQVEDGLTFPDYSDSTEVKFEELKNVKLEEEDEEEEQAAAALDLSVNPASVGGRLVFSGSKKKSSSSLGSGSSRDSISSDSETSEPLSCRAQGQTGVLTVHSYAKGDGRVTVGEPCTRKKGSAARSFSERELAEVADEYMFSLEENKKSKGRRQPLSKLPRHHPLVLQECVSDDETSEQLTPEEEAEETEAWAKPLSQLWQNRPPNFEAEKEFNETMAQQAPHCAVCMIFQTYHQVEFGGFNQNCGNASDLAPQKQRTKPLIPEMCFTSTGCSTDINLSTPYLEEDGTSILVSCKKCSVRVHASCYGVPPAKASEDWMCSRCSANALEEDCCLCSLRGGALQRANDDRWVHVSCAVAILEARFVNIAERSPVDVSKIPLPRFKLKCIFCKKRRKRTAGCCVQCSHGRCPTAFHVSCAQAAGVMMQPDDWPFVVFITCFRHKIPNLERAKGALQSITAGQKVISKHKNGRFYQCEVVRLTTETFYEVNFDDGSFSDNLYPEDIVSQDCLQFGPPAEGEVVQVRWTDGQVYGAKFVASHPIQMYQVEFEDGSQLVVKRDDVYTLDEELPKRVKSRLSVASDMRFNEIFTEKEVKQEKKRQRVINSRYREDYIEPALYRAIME
Numbers without * were called inactive; ? = inconclusive; . = no result given; ! = not active in a repeat; [ ] = remark or other dose. Calls come from the whole dose curve; as a rule, active = well fitted curve in the direction sought with a large enough effect; inconclusive = small, poorly fitted or top-dose-only effect, or another doubt; inactive = no such curve, though single readings can be large; an effect the other way counts as inactive or inconclusive. Potency is the fitted concentration of half-maximal effect.

SMILES	BAZ2B block	Sfp PPTase inh	HP1b binding inh	L3MBTL1 block	G9a block	JMJD2A Tudor inh
CN1CCC2(CCN3CCc4c(oc5ccccc45)C3C2)N(C)C1=O (stereo not drawn)	.	.	.	.	16µM*!	.
CC(C(=O)NCC1CCCCC1)N1CCN(S(=O)(=O)c2ccccc2F)CC1 (stereo not drawn)	-9%	2%	?	3%	-28%	-9%
Cc1cc(C)c[n+](-c2[nH]c(=O)sc2/C=N/NC([S-])=Nc2ccccc2)c1	?	-29%	?	-29%	35µM*	?
COc1cc(C(C[N+](=O)[O-])c2c(C)[nH]c3ccccc23)ccc1O (stereo not drawn)	40µM*	1%	-36%	-8%	?	?
CCc1ccc(NC(=O)c2sc3nc(C)c(Cl)c(C)c3c2NC(=O)c2ccccc2OC)cc1	-8%	.	23%	.	?	-5%
CCOC(=O)c1ccccc1NC(=O)N(Cc1ccco1)C1CCN(C(C)=O)CC1	-16%	.	28%	.	-6%[59 µM]	-22%
CCC(CC)c1nnc(NC(=O)CCc2ccccc2OC)s1	2%	11%	15%	.	18%	-8%
COc1ccc2[nH]c(C)c(CCNC(=S)Nc3cccc(C)c3C)c2c1	35µM*	29%	?	-3%	?	56µM*
COCc1ccc(O)c2ncccc12	1.8µM*	-3%	51%	.	?	40µM*
CN1CCN(c2oc(-c3ccccc3F)nc2S(=O)(=O)c2ccc(Cl)cc2)CC1	35µM*	-11%	-35%	.	.	?
COc1ccccc1NC(=O)N1CC=C(c2c[nH]c3ccccc23)CC1	-38%	.	-17%	.	?	?
Oc1[nH]c(=S)sc1/C=C1\C(c2ccccc2)=Nc2ccccc21	?	-13%	-14%	0%	2.5µM*	16µM*
O=C(CSc1nc2ccccc2n1Cc1cccc(F)c1)N1CCN(c2ccc(F)cc2)CC1	-3%	.	4%	.	6%[59 µM]	-14%
Cc1ccc(C)c(NC(=O)Cn2c(SCC(=O)NCc3ccccc3)nc3ccccc32)c1	-9%	.	3%	.	-9%[59 µM]	-25%
CCOc1cccc(CC(=O)N2CCc3c([nH]c4ccccc34)C2c2ccc(SC)cc2)c1OCC (stereo not drawn)	-36%	.	47%	.	13%[59 µM]	?
CN(C)CCCN(C(=O)COc1ccccc1)c1nc2c(F)cccc2s1	-8%	-7%	58%	-8%	-46%	-10%[11.4 µM]
Cc1ccc(-n2nc(C)c3c(C(F)(F)F)cc(-c4cccnc4)nc32)cc1Cl	3%	.	45%	.	7%[59 µM]	8%
CCOC(=O)Cc1[nH]nc2c1C(c1ccsc1)C(C#N)=C(N)O2 (stereo not drawn)	-4%	15%	44%	2%	5%	-10%
COC(=O)/C(=N/Nc1ccccc1)N1CCCc2ccccc21	-37%	1%	1%	0%	45µM*	?
O=C(Nc1nccs1)c1ccc(Br)o1	0%	1%	29%	6%	?	-11%
C=CCOc1cccc(C2C(C(=O)c3ccco3)=C(O)C(=O)N2CCN2CCOCC2)c1 (stereo not drawn)	?	-15%	48%	-3%	-27%[12.7 µM]	?
Cc1ccccc1C(OCCN(C(C)C)C(C)C)c1ccccc1 (stereo not drawn)	?	-9%	?	4%	28µM*	0.89µM*
COc1ccc(-c2cc(-c3n[nH]c(=S)n3-c3cccc4ccccc34)[nH]n2)cc1	?	1%	?	?	35µM*	?
CCCCCC(/C=N/Nc1ccc(S(=O)(=O)N2CCOCC2)cc1[N+](=O)[O-])=C\c1ccccc1	?	5%	?	.	11µM*	?
O=C(c1csnn1)N1CCC[C@@]2(CCN(C(c3ccccc3)c3ccccc3)C2)C1	.	13%	.	.	-7%[12.7 µM]	.
SMILES	BAZ2B block	Sfp PPTase inh	HP1b binding inh	L3MBTL1 block	G9a block	JMJD2A Tudor inh
Cc1[nH]c2ccccc2c1C(c1ccccn1)N1CCC(C)CC1 (stereo not drawn)	-10%	0%	34%	0%	?	-3%
N#Cc1nc(N2CCCCC2)nc(N(c2ccccc2)c2ccccc2)n1	.	.	15%[57 µM]	.	.	5%[57.1 µM]
O=C1CCc2cccc(O)c2N1	.	.	-27%	.	.	79µM*
O=S(=O)(/C=C/c1ccccc1)N1CCOCC1	-2%	10%	34%	.	89µM*	4%
CN(C(=O)COC(=O)CSc1ccc([N+](=O)[O-])cc1)C1CCS(=O)(=O)C1 (stereo not drawn)	10%	.	3%	-3%	50µM*	-17%
COc1ccc(NC(=O)CSc2nnc(-c3ccco3)c(-c3ccco3)n2)cc1OC	-9%	35µM*	?	.	7.1µM*	?
CCc1nc(N2CCC(C)CC2)c2oc3ccccc3c2n1	-2%	?	65%	6%	40µM*	-1%
CCOc1ccc(-n2nc3cc(C)c(NC(=O)CC)cc3n2)cc1	1%	.	29%	.	-28%[59 µM]	-4%
CCOc1ccc(NC(=O)CSc2nnc3c(n2)[nH]c2ccc(S(=O)(=O)N4CCCCC4)cc23)cc1	.	.	26%	.	.	-33%
COc1ccc(-c2nnc3ccc(SCC(=O)Nc4nccs4)nn23)cc1OC	-10%	15%	22%	7%	32µM*	7%
COc1ccc(NC(=O)C(NC(=O)C2CCC(C)CC2)C(C)C)cc1 (stereo not drawn)	-13%	.	-4%	.	-12%[59 µM]	-34%
CCc1cc(C(=O)Nc2cc(S(=O)(=O)N(CC)CC)ccc2N2CCN(C)CC2)sc1C	-10%	.	49%	2%	35µM*	-20%
CN(c1ccccc1C(=O)N1CCN(c2ccccc2F)CC1)S(=O)(=O)c1ccccc1	-16%	3%	0%	.	-9%	-24%
CCCCN(C)CCNC(=O)c1ccc2c(=O)n(CCc3ccccc3)c(=O)[nH]c2c1	-1%	.	25%	.	-4%[59 µM]	-11%
Cc1cc(C)n2nc(SCc3ncc(-c4ccccc4)o3)nc2n1	-4%	5%	24%	.	-1%[2.33 µM]	-27%
CC(C)N1C(=O)C2C(c3ccccc3O)NC(C)(C(=O)O)C2C1=O (stereo not drawn)	?	20µM*	55%	.	2%	-8%
Oc1cc2c(c(Cl)c1O)CCNCC2c1ccccc1 (stereo not drawn)	.	50µM*	-10%	.	11µM*	45µM*
COc1ccc(-n2c(C)c([N+](=O)[O-])c3ccc(O)c(CN4CCCCC4)c32)cc1	?	-19%	?	.	25µM*	?
Cc1ccc(N2CC(NC(=O)/C=C\c3ccc4c(c3)OCO4)CC2=O)cc1 (stereo not drawn)	0%	.	26%	.	7%[59 µM]	-23%
CCN1CCN(c2cc(C)c3cc(NC(=S)NCCN(C)C)ccc3n2)CC1	0%	5%	-34%	.	50µM*	-15%
Cc1[nH]c2ccccc2c1C(C[N+](=O)[O-])c1cccc(O)c1 (stereo not drawn)	-38%	6%	9%	-15%	?	-30%
